Reference: PubChem BioAssay (Tox21)
Records with an inconclusive call do not appear. Where a call stands in place of a potency, no number is given. Unmarked numbers belong to inactive results. Calls of active or inactive are those of the source. Unless noted, calls come from the whole dose curve; as a rule, active = well fitted curve in the direction sought with a large enough effect in the repeat runs; inconclusive = weak or mixed curves; inactive = no such curve, though single readings can be large; an effect the other way counts as inactive or inconclusive.

Columns and labels:
[1] = qHTS assay to identify small molecule agonists of the vitamin D receptor (VDR) signaling pathway - cell viability counter screen (AID 743224); note: series mostly up to about 63 µM; nearly all actives have a fitted effect of over 50% in size
Method in brief: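 Plated VDR-bla cells (4 h, 37C) received compound, incubated 16 h, then LiveBLAzer substrate 2 h RT; CellTiter-Glo added afterwards, luminescence read at 30 min.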

[2] = qHTS assay to identify small molecule antagonists of the vitamin D receptor (VDR) signaling pathway - cell viability counter screen (AID 743225); note: nearly all actives have a fitted effect of over 50% in size
Method in brief: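 In this counter screen, VDR-bla HEK 293T cells receive test compound plus 3 nM final calcitriol for 16 h at 37C. Room-temperature steps of 2 h with the beta-lactamase substrate, then 30 min with CellTiter-Glo, precede the luminescence read.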

[3] = qHTS assay to identify small molecule agonists of the NFkB signaling pathway - cell viability counter screen (AID 1159515; calls by dose curve; note: series mostly up to about 61 µM; nearly all actives have a fitted effect of over 55% in size)
Method in brief: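 Using the same wells as the NFkB reporter read, ME-180 NFkB-bla cells given compounds for 5 hr were assessed for viability via CellTiter-Glo, with luminescence taken after a 30 min room-temperature incubation.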

[4] = qHTS assay to identify small molecule agonists of the endoplasmic reticulum stress response signaling pathway (AID 1159516; active = well fitted activation curve with a large enough effect in the signal ratio in the repeat runs, not every such curve was filed as active; the % refers to the signal ratio)
Method in brief: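 An ESRE-bla HeLa cell assay: compounds were pin-transferred from DMSO onto overnight-plated cells and left 5 hr at 37 C. Substrate was then loaded for 2 hr at room temperature before reading fluorescence at 460 nm and 530 nm.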

[5] = qHTS assay to identify small molecule antagonists of the retinoid-related orphan receptor gamma (ROR-gamma) signaling pathway - cell viability counter screen (AID 1159520); note: nearly all actives have a fitted effect of over 50% in size; note: potency is the fitted concentration of half-maximal effect
Method in brief: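 Tet-on ROR gamma CHO cells (1,000/well) were plated 4 hr, given compounds in DMSO for 2 hr at 37 C, then induced with 1 uM final doxycycline for 16 hr. Viability was read as ATP by CellTiter-Glo luminescence after 30 min.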

[6] = target: Nuclear receptor ROR-gamma (Homo sapiens) (UniProt P51449); assay: qHTS assay to identify small molecule antagonists of the retinoid-related orphan receptor gamma (ROR-gamma) signaling pathway (AID 1159521; note: nearly all actives have a fitted effect of over 50% in size; note: potency is the fitted concentration of half-maximal effect;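 for activity change, negative = inhibition: CHO cells with doxycycline inducible ROR-gamma driving an RORE luciferase reporter; top concentration of the series differs between compounds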)
Method in brief: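 Screening format: cell-based luciferase reporter in CHO cells with doxycycline-inducible RORγ. Compound pre-exposure lasts 2 h, doxycycline is 1 uM final, induction runs 16 h at 37 C, and ONE-Glo luminescence is read.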

[7] = qHTS assay to identify small molecule agonists of the AP-1 signaling pathway - cell viability counter screen (AID 1159525; calls by dose curve; note: nearly all actives have a fitted effect of over 55% in size)
Method in brief: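 ME-180 AP-1-bla, 2500 cells/well, Opti-MEM + 0.5% dialyzed FBS; overnight 37 °C; cpd 15-pt titration, 5 h 37 °C; CellTiter-Glo 30 min RT; luminescence read; normalised to TOAB and DMSO controls.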

[8] = qHTS assay to identify small molecule agonists of the AP-1 signaling pathway (AID 1159526; calls by dose curve)
[9] = target: Retinoic acid receptor RXR-alpha (Homo sapiens) (UniProt P19793); assay: qHTS assay to identify small molecule agonists of the RXR signaling pathway (AID 1159527; calls by dose curve; note: nearly all actives have a fitted effect of over 35% in size; note: potency is the fitted concentration of half-maximal effect)
Method in brief: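 Fluorescence ratio readout (460 vs 530 nm) from GeneBLAzer RXR-alpha HEK 293T cells after 16 hr compound treatment; cells seeded 5 hr beforehand in low-serum, charcoal-stripped medium.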

Retinoic acid receptor RXR-alpha (Homo sapiens), sequence (P19793 whole entry, looked up): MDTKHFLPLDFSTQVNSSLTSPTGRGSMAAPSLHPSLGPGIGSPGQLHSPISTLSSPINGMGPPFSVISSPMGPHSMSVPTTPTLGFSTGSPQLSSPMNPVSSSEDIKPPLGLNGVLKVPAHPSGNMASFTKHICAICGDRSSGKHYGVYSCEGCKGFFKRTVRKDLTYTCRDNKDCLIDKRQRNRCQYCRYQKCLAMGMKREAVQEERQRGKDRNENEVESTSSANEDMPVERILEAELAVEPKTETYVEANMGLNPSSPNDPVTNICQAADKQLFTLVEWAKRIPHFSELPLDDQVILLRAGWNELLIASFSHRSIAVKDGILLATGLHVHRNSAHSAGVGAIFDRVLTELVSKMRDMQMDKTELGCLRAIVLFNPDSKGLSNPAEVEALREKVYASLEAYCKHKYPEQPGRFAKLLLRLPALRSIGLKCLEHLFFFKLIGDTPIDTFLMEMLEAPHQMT

With `CC/C(=C\C(=N/O)C(N)=O)C(C)[N+](=O)[O-]` (centres undefined) the Potency [1] was “inactive”, the Potency [2] was “inactive” and the Potency [3] was “inactive”. For the same compound, the Potency [4] was “inactive”, the Potency [5] was “inactive” and the Potency [6] was “inactive”. The Potency [7] was “inactive” and the Potency [8] was “inactive”.

In the case of `CC(C)(C)c1ccc(OCC2CO2)cc1` (centres undefined), the Potency [1] is reported as “inactive”, the Potency [2] is reported as “inactive” and the Potency [3] is reported as “inactive”. For the same compound, the Potency [4] was “inactive”, the Potency [5] was “inactive” and the Potency [6] was “inactive”. For the same compound, the Potency [7] was “inactive” and the Potency [9] was “inactive”.

For `O=C1[C@H](CC[C@H](O)c2ccc(F)cc2)[C@@H](c2ccc(O)cc2)N1c1ccc(F)cc1`, the Potency [1] was “inactive”, the Potency [2] was “inactive” and the Potency [3] was “inactive”. The Potency [4] was “inactive”, the Potency [5] was “inactive” and the Potency [6] was “inactive”. For the same compound, the Potency [7] was “inactive” and the Potency [8] was “inactive”.

With `Nc1cnn([C@@H]2O[C@H](CO)[C@@H](O)[C@H]2O)c(=O)n1` the Potency [1] was “inactive”, the Potency [2] was “inactive” and the Potency [3] was “inactive”. The Potency [4] was “inactive”, the Potency [5] was “inactive” and the Potency [6] was 21.7 µM (active). For the same compound, the Potency [7] was “inactive” and the Potency [8] was “inactive”.

With `Oc1ccc2c(c1)OCO2` the Potency [1] was “inactive”, the Potency [3] was “inactive” and the Potency [4] was “inactive”. The Potency [5] was “inactive”, the Potency [6] was “inactive” and the Potency [7] was “inactive”. The Potency [8] was “inactive”.

With `OC(CCN1CCCCC1)(c1ccccc1)C1CCCCC1` (centres undefined) the Potency [1] was “inactive”, the Potency [3] was “inactive” and the Potency [4] was “inactive”. The Potency [5] was “inactive”, the Potency [6] was “inactive” and the Potency [7] was “inactive”.

With `O=C(O)Cc1sc(-c2ccccc2)nc1-c1ccc(Cl)cc1` the Potency [1] was “inactive”, the Potency [2] was “inactive” and the Potency [3] was “inactive”. For the same compound, the Potency [4] was “inactive”, the Potency [5] was “inactive” and the Potency [6] was “inactive”. For the same compound, the Potency [7] was “inactive”.

With `COCCOCCOCCOCCOC` the Potency [1] was “inactive”, the Potency [2] was “inactive” and the Potency [3] was “inactive”. For the same compound, the Potency [4] was “inactive”, the Potency [5] was “inactive” and the Potency [6] was “inactive”. For the same compound, the Potency [7] was “inactive” and the Potency [8] was “inactive”.

In the case of `Cc1ccccn1`, the Potency [1] is reported as “inactive”, the Potency [2] is reported as “inactive” and the Potency [3] is reported as “inactive”. For the same compound, the Potency [4] was “inactive”, the Potency [5] was “inactive” and the Potency [6] was “inactive”. For the same compound, the Potency [7] was “inactive” and the Potency [8] was “inactive”.

In the case of `CN(C)CC/C=C1\c2ccccc2COc2ccccc21`, the Potency [1] is reported as “inactive”, the Potency [2] is reported as “inactive” and the Potency [3] is reported as “inactive”. For the same compound, the Potency [4] was “inactive”, the Potency [5] was “inactive” and the Potency [6] was “inactive”. The Potency [7] was “inactive”.

In the case of `CN1CCC[C@@H]1c1cccnc1`, the Potency [1] is reported as “inactive”, the Potency [3] is reported as “inactive” and the Potency [4] is reported as “inactive”. The Potency [5] was “inactive”, the Potency [6] was “inactive” and the Potency [7] was “inactive”. The Potency [9] was “inactive”.

In the case of `CCCCCOC(=O)c1ccc(O)cc1`, the Potency [1] is reported as “inactive”, the Potency [2] is reported as “inactive” and the Potency [3] is reported as “inactive”. The Potency [4] was “inactive”, the Potency [5] was “inactive” and the Potency [6] was “inactive”. The Potency [7] was “inactive” and the Potency [9] was “inactive”.

With `CN(C)CCCOc1nn(Cc2ccccc2)c2ccccc12` the Potency [1] was “inactive”, the Potency [2] was “inactive” and the Potency [3] was “inactive”. The Potency [4] was “inactive”, the Potency [5] was “inactive” and the Potency [6] was “inactive”. For the same compound, the Potency [7] was “inactive” and the Potency [9] was “inactive”.

For `O=C(O)/C=C/c1cnc[nH]1`, the Potency [1] was “inactive”, the Potency [3] was “inactive” and the Potency [4] was “inactive”. The Potency [5] was “inactive”, the Potency [6] was “inactive” and the Potency [7] was “inactive”. For the same compound, the Potency [8] was “inactive”.

For `CC(=O)N(CC(=O)N(C)C)c1ccccc1`, the Potency [1] was “inactive”, the Potency [2] was “inactive” and the Potency [3] was “inactive”. For the same compound, the Potency [4] was “inactive”, the Potency [5] was “inactive” and the Potency [6] was “inactive”. The Potency [7] was “inactive” and the Potency [9] was “inactive”.

For `NC(N)=N/N=C/c1c(Cl)cccc1Cl`, the Potency [1] was “inactive”, the Potency [2] was “inactive” and the Potency [3] was “inactive”. For the same compound, the Potency [4] was “inactive”, the Potency [5] was “inactive” and the Potency [6] was “inactive”. The Potency [7] was “inactive”.

In the case of `CC(C)NCC(O)COc1ccc(CC(N)=O)cc1` (centres undefined), the Potency [1] is reported as “inactive”, the Potency [2] is reported as “inactive” and the Potency [3] is reported as “inactive”. The Potency [4] was “inactive”, the Potency [5] was “inactive” and the Potency [6] was “inactive”. The Potency [7] was “inactive” and the Potency [8] was “inactive”.

With `CCCCCCOC(=O)CCC` the Potency [1] was “inactive”, the Potency [2] was “inactive” and the Potency [3] was “inactive”. The Potency [4] was “inactive”, the Potency [5] was “inactive” and the Potency [7] was “inactive”. For the same compound, the Potency [9] was “inactive”.

For `Cc1ncsc1CCO`, the Potency [1] was “inactive”, the Potency [3] was “inactive” and the Potency [4] was “inactive”. The Potency [5] was “inactive”, the Potency [6] was “inactive” and the Potency [7] was “inactive”. The Potency [8] was “inactive”.

In the case of `CCCOc1ccc2nc(NC(=O)OC)[nH]c2c1`, the Potency [1] is reported as “inactive”, the Potency [3] is reported as “inactive” and the Potency [4] is reported as “inactive”. The Potency [5] was “inactive”, the Potency [6] was “inactive” and the Potency [7] was “inactive”.

In the case of `CC(C)CCCC(C)CCO` (centres undefined), the Potency [2] is reported as “inactive”, the Potency [3] is reported as “inactive” and the Potency [4] is reported as “inactive”. The Potency [5] was “inactive”, the Potency [6] was “inactive” and the Potency [7] was “inactive”. The Potency [8] was “inactive”.

In the case of `Nc1ccc(C(=O)N2CC3CC(CN(Cc4ccccc4)C3)C2)cc1`, the Potency [1] is reported as “inactive”, the Potency [2] is reported as “inactive” and the Potency [3] is reported as “inactive”. The Potency [4] was “inactive”, the Potency [5] was “inactive” and the Potency [7] was “inactive”. For the same compound, the Potency [8] was “inactive”.

For `O=C(Cl)c1c(Cl)cccc1Cl`, the Potency [1] was “inactive”, the Potency [2] was “inactive” and the Potency [3] was “inactive”. For the same compound, the Potency [4] was “inactive”, the Potency [5] was “inactive” and the Potency [6] was “inactive”. The Potency [7] was “inactive” and the Potency [8] was “inactive”.

In the case of `CCCCCCCCCCCCCCCCCBr`, the Potency [1] is reported as “inactive”, the Potency [2] is reported as “inactive” and the Potency [3] is reported as “inactive”. The Potency [4] was “inactive”, the activity, negative = cytotoxicity [5] was 2.1% [at 19 µM] and the activity change, negative = inhibition [6] was 24.8% [at 19 µM]. For the same compound, the viability change, negative = cytotoxic [7] was 0.953% [at 15.8 µM] and the activation [9] was -0.344% [at 15.8 µM].

In the case of `NCCCOCCOCCOCCCN`, the Potency [1] is reported as “inactive”, the Potency [2] is reported as “inactive” and the Potency [3] is reported as “inactive”. The Potency [4] was “inactive”, the Potency [5] was “inactive” and the Potency [6] was 17.2 µM (active). For the same compound, the Potency [7] was “inactive”, the Potency [8] was “inactive” and the Potency [9] was 43.6 µM (active).

For `N[C@H]1C(O)O[C@H](CO)[C@H](O)[C@@H]1O` (some centres undefined), the Potency [1] was “inactive”, the Potency [2] was “inactive” and the Potency [3] was “inactive”. The Potency [4] was “inactive”, the Potency [5] was “inactive” and the Potency [6] was “inactive”. For the same compound, the Potency [7] was “inactive” and the Potency [8] was “inactive”.

For `CCCCCCCCCC=O`, the Potency [1] was “inactive”, the Potency [3] was “inactive” and the Potency [4] was “inactive”. For the same compound, the Potency [5] was “inactive”, the Potency [6] was “inactive” and the Potency [7] was “inactive”. The Potency [8] was “inactive”.

With `C[C@@H](C1=C(CCN(C)C)Cc2ccccc21)c1ccccn1` the Potency [1] was “inactive”, the Potency [3] was “inactive” and the Potency [4] was “inactive”. For the same compound, the Potency [5] was “inactive”, the Potency [6] was “inactive” and the Potency [7] was “inactive”. The Potency [9] was “inactive”.

With `C=CC(=O)OCC(C)OCC(C)OCC(C)OC(=O)C=C` (centres undefined) the Potency [3] was “inactive”, the Potency [4] was “inactive” and the Potency [5] was 21.7 µM (active). For the same compound, the Potency [6] was 30.6 µM (active) and the Potency [7] was “inactive”.
